LASV entry inh: inhibitors of Lassa virus binding or cell entry | Lassa virus pseudotype entry inhibition, cell reporter | Potency, µM (series often up to 37.9 µM), for the others: at the top dose activity change, negative = inhibition, hits mostly inhibitors | actives 1.2% (n = 300,000) | AID 540256; calls by dose curve; tested in HEK293 cells; also: potency is read from the fitted curve at half-maximal effect; % is scaled to controls: 0 for no effect and ±100 for the full control effect; nearly all actives have a fitted effect of over 50% in size
AMA1 RON2 block: AMA1-RON2 (P. falciparum) interaction inhibition. AlphaScreen AMA1-biotinylated RON2 peptide binding. Potency, µM (top dose mostly 58.2 µM), without a hit: at the highest dose activity change, negative = inhibition, usual class: inhibitors. actives 0.2% (n = 360,000). AID 720542; active = well fitted inhibition curve with a large enough effect; inconclusive = small, poorly fitted or top-dose-only effect; inactive = no such curve, though single readings can be large or run the other way;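 also: potency is read from the fitted curve at half-maximal effect; 0% = vehicle wells and -100% = peptide control; nearly all actives have a fitted effect of over 45% in size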
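AMA1 (3D7) with his tag at 25 nM final met compounds first, then biotinylated RON2 peptide at 25 nM; detection used donor plus acceptor beads, 10 µg/mL apiece, read by AlphaScreen after 30 min at room temperature.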
Shiga toxin inh: inhibitors of Shiga toxin in Vero cells. inhibition, % at 38.7 µM. actives 9.2% (n = 290,000). Vero cells, Shiga toxin protein synthesis inhibition reporter; in the data active = inhibition mostly above about 28%, no sharp cut-off; inactive = mostly below about 43%; also: 0% is about no effect
CHX counter: affects cycloheximide protein synthesis inhibition readout, counter-screen; cell reporter, cycloheximide protein synthesis inhibition counterscreen; AID 2314; actives 12% (n = 300,000); max response, %; in the data active = max response mostly above about 13%, no sharp cut-off; inactive = mostly below about 14%; also: read at 38.3 µM for the half of the compounds with a filed dose; 0% is about no effect
Marburg entry inh: inhibitors of Marburg virus binding or cell entry; Marburg virus pseudotyped entry inhibition, cell reporter; Potency, µM (top dose mostly 37.8 µM), inactives show at the top dose activity change, negative = inhibition, actives largely listed as inhibitors; actives 1.8% (n = 300,000); AID 540276; calls by dose curve; tested in HEK293 cells; also: potency is read from the fitted curve at half-maximal effect; % is scaled to controls: 0 for no effect and ±100 for the full control effect
Starred values were filed as active, the others as inactive; i = inactive; ? = inconclusive; . = no result shown; [ ] = remark or other dose. The full list was thinned out, with hits kept by preference.

SMILES	LASV entry inh	AMA1 RON2 block	Shiga toxin inh	CHX counter	Marburg entry inh
CC1CC(C)CN(C(=O)c2cc3ccccc3o2)C1 (stereo not given)	11.2%[46.1 µM]	-2.2%	.	.	20.7%
Cn1cc(C(=O)NCc2ccccc2)c(=O)c2cc(S(=O)(=O)N3CCCCCC3)ccc21	-2.2%[46.1 µM]	.	.	.	.
Cc1ccc(NC(=O)C(=O)Nc2ccc(C)cn2)nc1	-0.8%[46.1 µM]	-1.2%	84.6*	50.5*	?
C[C@@H]1CN([C@@H](C)CO)C(=O)CCCn2cc(nn2)CO[C@H]1CN(C)C(=O)c1ccc2ccn(C)c2c1	.	-4.8%	.	.	.
CCOC(=O)C1=C(N)OC2=C(C(=O)CCC2)C1c1ccc(C)s1 (stereo not given)	29.3%	-1.5%	79.8*	44.3*	28.9%
CCCCCOc1ccc(Br)cc1/C(C)=N/NC1=NCCN1	?	58.8%	-10.0	-5.3	10µM*
O=C(Nc1ccccc1)Nc1nc(-c2ccc(F)c(F)c2)cs1	0.1%	-0.1%	5.8	6.1	-8.4%
Fc1ccc(NC(=S)NCc2ccc3c(c2)OCO3)cc1	21.6%	13.0%	25.1	-1.4	-1.3%
COc1ccc(NC(=O)c2sc(SCc3ccccc3)nc2N)cc1	?	-1.7%	23.7	21.6*	-2.2%
C=CCCn1c(Cl)c(C#N)sc1=O	.	.	-1.8	-2.0	.
COC(=O)c1ccc(COc2ccc(C=O)cc2OC)o1	29.6%	2.6%	4.1	11.0	1.6%[46.1 µM]
CN1OC[C@@H]2CN(C(=O)CCc3ccccc3)[C@H](c3ccc(N4CCCCC4)cc3)C[C@@H]21	.	-3.3%	.	.	.
COc1ccc(OCc2cc(C(=O)NCC(C)(C)N3CCOCC3)no2)c(Cl)c1	1.0%	-5.8%	36.1*	19.9	-10.3%
Cc1ccsc1C(=O)N1CCC1(C)C(=O)NS(=O)(=O)c1cccc(F)c1 (stereo not given)	.	3.2%	.	.	.
Cc1ccc(-c2nc3ncccc3o2)cc1N	.	4.7%	62.1*	48.9*	.
CC(=O)c1nn(-c2cccc(Br)c2)cc1C(=O)c1ccco1	-2.3%	-13.7%	24.2	-1.4	2.4%
Cc1ccc(-c2nn3c(=O)c(C)nnc3s2)cc1	-19.3%	4.1%	23.4	26.7*	?
CCC1(c2ccccc2)NC(=O)N(CC(=O)NC2CCCCCC2)C1=O (stereo not given)	.	4.1%	.	.	.
Oc1ccccc1-c1csc(-c2ccccc2)n1	5.9%	-14.9%	158.5*	75.0*	?
O=C(NCC(c1ccco1)N1CCN(c2ccc(F)cc2)CC1)OCc1ccccc1 (stereo not given)	1.26µM*	-16.1%	-5.8	21.5	?
COc1ccccc1N1CCN(C(=O)/C=C/c2cccc([N+](=O)[O-])c2)CC1	-9.7%	-9.2%	-2.7	-1.7	-15.5%[46.1 µM]
CCC(=O)c1ccc(OCC(=O)NCC2(N3CCCCC3)CCCCC2)cc1	.	61.7%	5.7	-4.8	.
CC(C)c1ccc(/C=C2\SC(=O)N(CC(=O)NC3CCS(=O)(=O)C3)C2=O)cc1 (stereo not given)	.	-6.1%	76.0*	35.9*	.
Cc1ccc(SCc2cc(=O)n3[nH]c(C)nc3n2)cc1	22.3%	-16.4%	-7.2	-0.9	-2.2%
O=C(Nc1nc2ccsc2c(=O)s1)C1CCC1	?	6.7%	55.0*	40.7*	-6.2%
SMILES	LASV entry inh	AMA1 RON2 block	Shiga toxin inh	CHX counter	Marburg entry inh
Cc1cccc(C(=O)NNC(=O)c2c(-c3ccccc3Cl)noc2C)c1O	-9.2%[46.1 µM]	81.9%	-8.1	0.9	-3.1%[46.1 µM]
CCC(C)NC(=O)Cn1c(=O)n(CC2CCC(C(=O)NC)CC2)c(=O)c2sccc21 (stereo not given)	-1.9%[46.1 µM]	.	.	.	.
COc1ccccc1-c1csc(C(O)c2ccc(F)c(F)c2)n1 (stereo not given)	.	45.8%	.	.	.
Cc1ccc(C(=O)O/N=C(\N)Cc2ccc([N+](=O)[O-])cc2)c(Cl)c1	.	14.8%	41.7	9.8*	.
COc1ccc(CNC(=O)Cn2cc([N+](=O)[O-])cn2)cc1	3.2%	3.8%	.	.	-1.5%[46.1 µM]
COCCNC(=O)[C@@]1(C)C=C[C@@H](Cc2ccccc2)N1C(=O)c1ccccc1	.	8.5%	28.3*	20.5*	.
COc1cc(SC)ccc1C(=O)OCC(=O)NCC(C)C	10.2%	-2.5%	32.3	25.3*	13.9%[46.1 µM]
O=C(NCc1ccc2c(c1)OCO2)Nc1cccc(Cl)c1	.	-2.7%	57.5*	41.0*	.
COc1cccc([C@@H]2Oc3ccc(OC)cc3[C@H](O)[C@H]2O)c1	.	.	.	.	-6.9%[14.2 µM]
O=C(Nc1nc(-c2ccccn2)cs1)Nc1ccc(F)cc1F	?	87.7%	84.5*	35.0*	?

Screening results as filed in PubChem.
